Screens as filed in PubChem BioAssay.
Pf growth 48h: P. falciparum growth inhibition at 48 hours (one generation); Potency, µM (series often up to 28.7 µM), most hits filed as inhibitors; 5.9% of 310,000 active; P. falciparum luciferase growth in erythrocytes, 48 h
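Luciferase-expressing parasites in RBCs, 2% Hct / 0.1% parasitemia final; RPMI 1640 + 0.5% Albumax; 37 C, 5% CO2, one generation; luminescence read-out, lower signal = inhibition.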
Shiga toxin inh: Shiga toxin inhibition. Vero cells, Shiga toxin protein synthesis inhibition reporter. inhibition, % at 38.7 µM. 9.2% of 290,000 active. AID 2315; in the data active = inhibition mostly above about 28%, no sharp cut-off; inactive = mostly below about 43%
Pf growth 96h: P. falciparum growth inhibition at 96 hours. P. falciparum luciferase reporter growth, 96 h. Potency, µM (series often up to 28.7 µM), actives largely listed as inhibitors. 6.9% of 320,000 active
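96 h incubation, 37 C, 5% CO2, of luciferase-reporter P. falciparum-infected RBCs (2% hematocrit, 0.05% parasitemia final) with test compounds; endpoint luminescence.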
Cycloheximide cs: counter-screen hit for Shiga toxin inhibitors, cycloheximide | AID 2314 | cell reporter, cycloheximide protein synthesis inhibition counterscreen | 12% of 300,000 active | max response, %; in the data active = max response mostly above about 13%, no sharp cut-off; inactive = mostly below about 14%; also: read at 38.3 µM for the half of the compounds with a filed dose
Numbers stand for hits; . = inactive; ? = inconclusive; / = no result given; + = active, no number; ! = a repeat was not active. Only some compounds are listed: those with a hit (about 21% of all), similar ones and a draw of the others. Unless noted, calls follow the shape of the dose curve; as a rule, active = well fitted inhibition curve with a large enough effect; inconclusive = small, poorly fitted or top-dose-only effect, or another doubt; inactive = no such curve, though single readings can be large or run the other way.

SMILES	Pf growth 48h	Shiga toxin inh	Pf growth 96h	Cycloheximide cs
Cc1ccc(C2=C/C(=C/c3cccs3)C(=O)O2)cc1	.	.	?	21.8
Cc1ccc2oc(C(=O)N(C)Cc3cnccn3)c(C)c2c1	2.94µM	120.5	?	35.2
CC(C)Cc1ccc(S(=O)(=O)NCC2CCCO2)cc1 (stereo not drawn)	.	.	.	.
CC(CCc1ccccc1)NC(=O)COC(=O)c1ccccc1O (stereo not drawn)	.	.	.	.
Cc1ccc(-c2nnc(SCC(=O)CC(=O)Nc3ccccc3)n2C)cc1	?	.	?	.
Cc1cccc(N(C)S(=O)(=O)c2c(C)noc2C)c1	.	.	9.3µM	.
COc1ccc(OC)c(C(=O)c2coc3ccc(O)cc23)c1	.	103	10µM	25
Cc1cc(=O)[nH]c(S/C=C/c2ccccc2)n1	.	58	.	28
COc1ccc(NC(=O)Nc2ccc(F)c(F)c2)c(OC)c1	?	.	.	14.0
NS(=O)(=O)c1ccc(CNc2nc(-c3cccnc3)nc3ccccc23)cc1	?	.	?	.
O=S(=O)(NCc1ccccc1)c1ccc2c(c1)OCCO2	.	.	.	.
COc1ccc(C2/C=C\CN(S(=O)(=O)CC34CCC(CC3=O)C4(C)C)CC(=O)N2Cc2ccc(F)cc2)cc1 (stereo not drawn)	/	.	/	.
CCN1CCCc2cc(CN(CCN3CCOCC3)C(=O)Nc3ccc(C)c(C)c3)ccc21	/	.	?	.
O=C(Nc1ccc(SC(F)(F)F)cc1)c1ccccn1	.	113.4	.	30.4
COc1ccc(Cc2nnc(SCC(=O)NCc3ccco3)o2)cc1	.	.	/	.
CC(C)c1ccc(/C=N/NC(=O)CCNC(=O)c2ccccc2)cc1	.	96	.	21
CC(C)OC(=O)CSc1nnc(CNc2nc(-c3ccccc3)cs2)n1C	2.33µM	.	.	.
CC(C)(C)N=Cc1cc(-c2ccccc2)sc1O	/	71	?	38
Cc1ccc(NC(=S)Nc2ccc3nc(-c4ccccn4)c(-c4ccccn4)nc3c2)cc1C	.	.	.	16
Cc1ccc(C)c(NC(=O)Cc2nc(CNCC(C)C)cs2)c1	.	.	.	.
CCCCc1ccc(NC(=S)Nc2ccc(Nc3ccc(OC)cc3)cc2)cc1	.	.	.	.
O=C(CCCN1C(=O)/C(=C/c2ccccc2Cl)SC1=S)NNC(=O)c1ccccc1	?	.	1.9µM	.
O=c1c2ccccc2c(-c2ccc(Cl)cc2)nn1-c1ccccc1	3.3µM	.	?	.
COc1ccc(NC(=O)COC(=O)CO/N=C(\C)c2ccc3c(c2)OCO3)cc1S(N)(=O)=O	.	/	.	/
OCCN1CCN(CC/C=C2/c3ccccc3Sc3ccc(C(F)(F)F)cc32)CC1	6.6µM	.	8.3µM!	.
SMILES	Pf growth 48h	Shiga toxin inh	Pf growth 96h	Cycloheximide cs
O=C(c1cc([N+](=O)[O-])ccc1N1CCCC1)N1CCCC1	.	.	?	.
CCc1ccc(NC(=O)c2n[nH]c(=O)c3ccccc23)cc1	.	79	.	36
C=CCNC(=O)c1cc(-c2ccc3c(c2)OCO3)on1	.	.	.	35
CCOC(=O)C1CCN(C(=O)CCCn2nc(C)c3c(C)n(-c4ccc(C)cc4)nc3c2=O)CC1	?	.	?	.
Cc1ccc2nc(/C(C#N)=C\c3ccc([N+](=O)[O-])o3)[nH]c2c1	10.4µM	.	?	.
O=C(CCNc1ccc(Cc2ccncc2)cc1)c1ccc([N+](=O)[O-])cc1	.	.	?	.
N#Cc1nc(-c2ccc(F)cc2)oc1NCCN1CCOCC1	.	.	.	.
CCc1ccc(OCCCC(=O)Nc2nccs2)cc1	?	52.9	.	28.6
Nc1ccccc1Nc1nc2ccccc2[nH]1	.	34	10µM	27
Cc1ccccc1CNC(=O)c1ccc(Cl)c([N+](=O)[O-])c1	.	.	.	.
CCN(CC)CCNC(C(=O)OCCC(C)C)c1ccccc1 (stereo not drawn)	17µM	/	13µM	/
CCOc1ccc2nc(NC3=NCN(Cc4ccco4)CN3)nc(C)c2c1	?	.	15µM	.
COc1ccc2c(c1[N+](=O)[O-])CCC/C2=N/OC(=O)c1cccc2ccccc12	.	.	/	.
O=C(NCCSCc1ccccc1)c1ccc(F)cc1	?	.	?	.
COCCCNC(=O)c1ccc(-n2c(-c3ccccc3)cc3c2CCCCC3)cc1	/	103	/	23
COC(=O)c1sc(N)c(C(=O)OC)c1COC(=O)c1c(C)noc1C	?	.	?	.
C[C@H](C(=O)OCO/N=[N+](\[O-])N1CCCC1)c1cccc2ccccc12	/	.	/	.
Cc1ccc(OCC(=O)O/N=C(\N)c2ccccn2)cc1	.	80.3	.	50.4
Cc1ccc(NC(=O)COC(=O)c2ccco2)cc1C	.	/	.	/
CC(=O)NC(Cc1ccc(C)cc1)C(=O)NC1CCN(C(=O)NCc2ccccc2)CC1 (stereo not drawn)	.	.	.	.
CCCCN(S(=O)(=O)c1ccccc1)S(=O)(=O)c1ccccc1	.	.	.	.
O=C(COc1ccccc1)NCC1CCCO1 (stereo not drawn)	.	.	.	.
C=CCn1c(=S)[nH]c2cc(C(=O)Nc3ccc(F)cc3)ccc2c1=O	.	.	?	.
Cc1cc(C(=O)NCc2ccccc2F)c2ccccc2n1	.	.	.	.
O=C(NCCc1ccc(Cl)cc1)c1cccs1	.	133.6	?	42.5
SMILES	Pf growth 48h	Shiga toxin inh	Pf growth 96h	Cycloheximide cs
COc1cc(N/N=C/c2ccc(N(C)C)cc2)ncn1	.	97.4	?	44.8
COc1ccc(O)c(/C=C(\C#N)C(=O)Nc2ccccn2)c1	.	53	.	26
CC(C)CNC(=O)C(=O)NCC1OCCCN1S(=O)(=O)c1cccs1 (stereo not drawn)	.	.	.	.
O=C1CC(C(=O)Nc2ccccc2)C2(CCCC2)O1 (stereo not drawn)	.	.	.	.
Cc1cccc(NC(=O)c2ccccc2O)c1C	?	48.9	?	34.3
O=C(CSc1nnc(NC(=O)c2c(F)cccc2F)s1)Nc1ccccc1F	.	.	.	.
CCCCCCCn1ccc(=N)cc1	0.93µM	.	/	.
COc1ccc(OC)c(-n2c(SC)nnc2-c2c[nH]c3ccccc23)c1	/	.	4.1µM	.
CC(Cc1cccs1)NC(=O)Nc1ccc(F)cc1 (stereo not drawn)	/	.	.	50
O=C(Nc1ccnn1C1CCN(Cc2ccccc2F)CC1)C1CCCC1	.	.	?	.
CCN(c1ccc(C)cc1C)S(=O)(=O)c1nnc(NC(=O)C(C)(C)C)s1	10µM	.	?	.
CCOC(=O)C1=C(CSc2nc3ccccc3s2)NC(=O)NC1c1cc(C)ccc1C (stereo not drawn)	?	.	9.28µM	.
CC(C(=O)OCC(=O)c1ccc([N+](=O)[O-])cc1)N1C(=O)C2C3CCC(C3)C2C1=O (stereo not drawn)	.	.	10µM	.
Cc1cc(C)nc(/N=C(\N)Nc2ccc(S(=O)(=O)O)cc2)n1	.	.	.	.
CCOc1ccc(S(=O)(=O)n2nc(C)cc2C)cc1	.	.	.	.
CC1CCCN(CCCNC(=O)c2nn(C)c3c2CS(=O)(=O)c2ccccc2-3)C1 (stereo not drawn)	.	.	?	.
O=C1CC(C(=O)NC2CCCCC2)C2(CCCCC2)O1 (stereo not drawn)	.	.	.	.
CCc1c2c(nc3ccc(OC(=O)N4CCC(N5CCCCC5)CC4)cc13)-c1cc3c(c(=O)n1C2)COC(=O)C3(O)CC (stereo not drawn)	/	.	/	.
COc1ccc(CNc2ncc(-c3cccc([N+](=O)[O-])c3)n2C)c(OC)c1OC	.	.	4.7µM	.
Cc1cc(C)nc(SCc2nnc(SCC(=O)N3CCCc4ccccc43)n2C)n1	?	.	.	.
Cc1nc(NC2=NCN(CCCN3CCOCC3)CN2)nc2c(C)cccc12	2.3µM	.	.	.
